Inhibition data for 26 compounds are collected here from ChEMBL document CHEMBL1157539, “Thousands of chemical starting points for antimalarial lead identification” (Nature, 2010).

Broadly, the Inhibition is the percentage by which the read-out fell short of the control. A higher Inhibition goes with a strong effect.

Molecules are shown by their SMILES.

This experiment has as its system HepG2. As to the kind of experiment: GSK_TCMDC: Percent inhibition of human HepG2 cell line. Test compounds present at 10uM. Type of experiment: functional.
Take `CCCCc1ccc(NC(=O)Nc2cccc(CCNCc3ccccc3)c2)cc1.O=C(O)C(F)(F)F`: the Inhibition is 3%.
The figure for `CCCCCCP(=O)(COc1ccc(CCN(CC(O)COc2cccc3[nH]c(C(N)=O)cc23)CC(O)COc2cccc3[nH]c(C(N)=O)cc23)cc1)OCCCC` (stereo unspecified) is 0%; for `CCC(NCc1ccc(-c2cncc(C(=O)NCC(C)C)c2)cc1)c1ccccc1.O=C(O)C(F)(F)F` (stereo unspecified) it is 14%; for `CN(C)CCNCc1ccc(-c2ccc(-c3nc4ccccc4[nH]3)s2)cc1.O=C(O)C(F)(F)F` it is 0%.
`Clc1ccc(Nc2nc3ccc(Cl)cc3nc2Nc2ccc(Cl)cc2)cc1` showed an Inhibition of 79%.
In the case of `CCCOc1cccc(C(=O)N[C@@H](Cc2ccccc2)[C@H](O)CNCc2cccc(OC)c2)c1`, the Inhibition was 14%.
Under `CCCCNCc1ccc(-c2nc(CN(CCCn3ccnc3)C(=O)NC3CC3c3ccccc3)cs2)cc1.O=C(O)C(F)(F)F` (stereo unspecified) stands 21%; under `O=C(Nc1cc(F)cc(F)c1)N1CCOC(CCN2CCC(c3ccccc3)CC2)(c2ccc(Cl)c(Cl)c2)C1` (stereo unspecified), 31%; under `COc1ccc(C2=[N+]([O-])c3ccccc3C2=O)cc1`, 2%.
Under `COc1cc(CNCCCCCCNCc2cc(OC)c3ccccc3c2OC)c(OC)c2ccccc12.CS(=O)(=O)O` stands 99%; under `COc1cc(NC(=O)c2sc(-c3ccc(Cl)cc3)cc2NC(=O)c2ccncc2)ccc1OCCN1CCCC1`, 100%; under `O=C(CC(c1ccccc1)c1ccccc1O)N1CCOCC1` (stereo unspecified), 30%.
`Cl.O=C(Nc1ccccc1)c1cccc(Nc2nccc(Nc3ccc(Oc4ccccc4)cc3)n2)c1` returned an Inhibition of 6%.
Under `CN(C)c1ccc(C=CC(=O)NC(=O)c2ccccc2O)cc1` stands 6%; under `Cc1ccn2cc(-c3ccc(NC(=O)c4ccc(Br)o4)cc3)nc2c1`, 100%; under `COc1ccc2nccc([C@@H](O)CN3CCC(NCc4ccc5c(c4)NC(=O)CO5)CC3)c2c1.Cl`, 1%.
Consider `CC(C)(CNC(=O)[C@H]1CCCN1)c1nc(-c2ccc(Cl)c(O)c2)c(-c2ccncc2)[nH]1.Cl`, for which the Inhibition amounted to 0%.
Compound `Nc1c2c(nc3ccc(C(=O)Nc4ccccc4)cc13)CCCC2` returned an Inhibition of 20%.
Under `Cc1cccc(Nc2nc(N)c3ccccc3n2)c1.Cl` stands 1%; under `Cc1cc(CN2CCC(Nc3ncc(-c4ccsc4)c4nc(C(F)(F)F)ccc34)CC2)no1.Cl`, 8%; under `CCN(CC)CCCCNc1cc(-c2[nH]c(C(C)(C)C)nc2-c2ccc3cc(OC)ccc3c2)ccn1.O=C(O)C(F)(F)F`, 23%.
With `Fc1cccc(-c2ccc3c(c2)CC(NCc2c[nH]c4cnccc24)C3)c1` (stereo unspecified), the Inhibition is listed as 24%.
`CC(C)(C)OC(=O)C1CCCN(Cc2ccc(-c3cccc(-c4nc5ccccc5[nH]4)c3)cc2)C1.O=C(O)C(F)(F)F` (stereo unspecified): the Inhibition is given as 37%.
`O=C(Cc1cccc2ccccc12)N1CCc2cc3nccc(N4CCN5CCC[C@H]5C4)c3cc21` had an Inhibition of 3%.
`COc1cc2nc(N3CCC(CNC(=O)/C=C/c4ccccc4F)CC3)nc(N)c2cc1OC.Cl` returned an Inhibition of 0%.
The figure for `COc1ccc2nccc([C@@H](O)CN3CCC(NCc4ccc5c(c4)N(C)C(=O)CO5)CC3)c2c1.O=C(O)C(=O)O` is 0%.
